Source: PubChem (several laboratories)
GRK2 aptamer HTS: blocks RNA aptamer binding to human GRK2; P25098; bead flow cytometry, FAM-aptamer displacement from GRK2; inhibition of aptamer binding, % at 10 µM; 330,000 tested, 0.59% active;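 active means inhibition of aptamer binding above 40%, roughly 3 SD of noise, on plates passing a quality check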;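 further: median bead fluorescence of bound FAM aptamer so fluorescent compounds give negative values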
Target sequence (P25098 whole entry, looked up): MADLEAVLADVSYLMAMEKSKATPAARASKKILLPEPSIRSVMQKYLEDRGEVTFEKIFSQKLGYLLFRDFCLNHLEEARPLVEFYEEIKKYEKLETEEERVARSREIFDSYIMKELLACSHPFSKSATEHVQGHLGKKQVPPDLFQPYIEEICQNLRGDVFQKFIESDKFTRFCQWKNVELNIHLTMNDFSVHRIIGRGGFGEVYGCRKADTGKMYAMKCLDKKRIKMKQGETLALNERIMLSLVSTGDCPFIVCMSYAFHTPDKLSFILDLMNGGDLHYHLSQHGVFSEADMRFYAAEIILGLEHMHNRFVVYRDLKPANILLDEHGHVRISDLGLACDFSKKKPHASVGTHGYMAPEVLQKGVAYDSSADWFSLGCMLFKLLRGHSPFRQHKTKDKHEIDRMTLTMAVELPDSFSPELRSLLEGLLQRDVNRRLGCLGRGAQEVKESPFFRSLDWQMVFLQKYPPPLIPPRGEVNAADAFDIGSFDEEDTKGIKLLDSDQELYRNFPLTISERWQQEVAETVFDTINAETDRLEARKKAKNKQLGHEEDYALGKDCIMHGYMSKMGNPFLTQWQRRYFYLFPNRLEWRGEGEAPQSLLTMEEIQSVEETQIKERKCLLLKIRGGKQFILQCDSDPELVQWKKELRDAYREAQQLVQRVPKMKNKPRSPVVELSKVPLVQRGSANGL
TLR4-MyD88 BLA: TLR4-MyD88 interaction inhibition in cells | HeLa CL3-4 TLR4/MyD88 BLA complementation, FRET ratio | 200,000 tested, 0.18% active | O00206+Q99836 | inhibition, % at 8.4 µM; in the data active means inhibition above about 25%;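 further: 0% = vehicle and 100% = reference inhibitor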
NOD2-RIPK2 inh: inhibitors of human NOD2-RIPK2 interaction | 360,000 tested, 0.38% active | O43353 | inhibition, % at 4.98 µM | AID 624267 | CHO BLA complementation NOD2-RIPK2, CCF4 ratio; in the data active means inhibition above about 21%;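 further: 0% = vehicle only and 100% = reference blocker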
TLR9-MyD88 inh: TLR9-MyD88 interaction inhibition | Q9NR96+Q99836 | CHO BLA complementation TLR9-MyD88, CCF4 FRET ratio | inhibition, % at 4.98 µM | 340,000 tested, 0.21% active | AID 504734;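 active means inhibition above the mean over all tested compounds plus 3 SD, cut at about 21% in these data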;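 further: 0% = DMSO only wells and 100% = clavulanate BLA inhibitor control wells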
TMEM16A act: activators or potentiators of mouse TMEM16A chloride channel | HEK293 TMEM16A/YFP-H148Q/I152L, iodide quench fluorescence; hits give low values | B-score at 10 µM | 340,000 tested, 0.3% active | AID 623877;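 active means fluorescence-ratio B-score plate-corrected deviation score at least 3 library SD below zero, with starting fluorescence score within 5 deviations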;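 further: channel opened by trigger with iodide after compound preincubation; score built on the fluorescence ratio of max minus min over baseline; more negative score means more quench and so TMEM16A activation or potentiation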
ANO1 block: mouse TMEM16A channel inhibition, primary screen. HEK293 TMEM16A/YFP iodide influx fluorescence, ionomycin. normalized B-score (activity score, 25-100; higher = stronger inhibition) at 10 µM. AID 588511. 310,000 tested, 1.2% active;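 active means ratio plate-corrected score three or more library SD toward inhibition, starting fluorescence score within five deviations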;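 further: score derived from kinetic fluorescence span divided by baseline fluorescence per well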
An asterisk follows results filed as active; i = inactive; / = no result given. Most compounds without a hit are left out; they make up all but 2.2% or so of the library.

SMILES	GRK2 aptamer HTS	TLR4-MyD88 BLA	NOD2-RIPK2 inh	TLR9-MyD88 inh	TMEM16A act	ANO1 block
N#CC1=C(Nc2ccccc2Cl)SC2(CCCC2)NC1=O	/	/	5	/	/	/
CCOc1ccc(-n2c(SCC(=O)Nc3ccc(CC)cc3)nc3n[nH]c(C)c3c2=N)cc1	0	-5	-5	7	-6.4*	i
Cn1cnc(S(=O)(=O)N2CCCCC2c2cc(C(=O)Nc3ccc(F)c(Cl)c3)no2)c1 (stereo unspecified)	/	/	-20	/	/	/
c1ccc(Cn2nnnc2C(c2cccs2)N2CCCCCC2)cc1 (stereo unspecified)	0	-17	6	6	i	100*
O=C(CSc1nnc(SCc2ccc(Cl)cc2)s1)N1CCN(C(=O)c2ccco2)CC1	22	-5	-12	-6	i	i
Cc1ccc2cc(C#N)c(N3CCCN(S(=O)(=O)c4ccc(F)cc4)CC3)nc2c1	0	-4	-10	-6	-9.6*	i
COc1ccc(NC(=O)CN(C)C(=O)c2cc3c(s2)CCC3)cc1	63*	/	-1	0	i	i
COc1ccc(S(=O)(=O)N2CCCOC2CNC(=O)C(=O)NCCCn2ccnc2)cc1 (stereo unspecified)	0	0	-4	-2	-7.3*	i
CCN(CC)c1ccc(/C=N/OCC(=O)Nc2cccc(C)c2)cc1	0	0	-2	4	i	25*
Cc1cc(Cl)ccc1OC(C)C(=O)Nc1ccc(C(=O)Nc2ccccc2C(=O)O)cc1 (stereo unspecified)	2	/	-2	-13	i	100*
C=CCn1c(=O)/c(=C2/Sc3ccccc3N2CC)s/c1=C1/C(=O)NN=C1C	42*	-4	/	/	/	i
Cc1cc(SCC(=O)Nc2cccc(S(=O)(=O)NC3=NCCCCC3)c2)nc2ccccc12	31	/	4	8	-5.4*	i
O=C(N/N=C/C1CC2CCC1C2)c1c[nH]c2ccccc12 (stereo unspecified)	5	-24	-7	4	i	i
O=C(Nc1cccc(Cl)c1)C1CCCN(C2=NS(=O)(=O)c3ccccc32)C1 (stereo unspecified)	/	/	5	-14	i	/
O=C(CSc1nc2ccccc2c(=O)[nH]1)N1CCCCCC1	4	-8	-10	5	i	i
O=[N+]([O-])c1cnc(Sc2ccncn2)c([N+](=O)[O-])c1	/	/	-3	5	/	/
CC(=O)c1cccc(-c2ccnc3c2CC(C(=O)Nc2cccc(Oc4ccccc4)c2)O3)c1 (stereo unspecified)	/	/	-3	/	/	/
CCCCOc1ccc2ccccc2c1C=O	1	-13	5	11	i	i
CC(C)(C)C(=O)Nc1nc(=S)ss1	0	-15	-9	-1	i	100*
O=C(O)c1ccc2c(c1)S(=O)(=O)c1cc(N3CCN(c4ncccn4)CC3)ccc1C2=O	/	/	5	0	/	/
Cc1ccc(-n2c(O)c(/C=N/Nc3ccc(S(=O)(=O)N4CCOCC4)cc3[N+](=O)[O-])c3ccccc3c2=O)c(C)c1	0	15	4	1	i	100*
C#CCOCCOCCOCCNc1nc(N2CCN(C(=O)CCCCCCCCCCNC(=O)[C@H](CCCCN)n3cc(CCO)nn3)CC2)nc(N2CCN(C(=O)CCCCCCCCCCNC(=O)[C@@H]([C@H](C)O)n3cc(C)nn3)CC2)n1	0	/	11	-13	i	i
O=C1NC(=S)/C(=C\c2ccc(-c3ccccc3Cl)o2)S1	0	2	-1	-4	-5.8*	i
COC(=O)CCCn1cc(CN(C)C2CN(Cc3cn(CCCC(=O)OC)nn3)S(=O)(=O)C2)nn1 (stereo unspecified)	/	/	-4	/	/	/
COc1ccc(OC)c(/C=C/C(=O)N2CCN(S(=O)(=O)c3ccc(C)cc3C)CC2)c1	2	/	-1	-9	i	/
SMILES	GRK2 aptamer HTS	TLR4-MyD88 BLA	NOD2-RIPK2 inh	TLR9-MyD88 inh	TMEM16A act	ANO1 block
COc1ccc(CCN(C)C(=O)C(CCSC)NC(=O)c2ccco2)cc1OC (stereo unspecified)	0	/	-2	-6	i	/
CC(C)CC(=O)NC(NC(=S)Nc1sc2c(c1C#N)CCCC2)C(Cl)(Cl)Cl (stereo unspecified)	5	4	-1	4	i	100*
Cc1cc(C)c(CSc2ncc(-c3ccc([N+](=O)[O-])cc3)[nH]2)c(C)c1	2	14	41*	17	i	i
CCCCN(CC)C(=O)Cn1cnc2ccc(S(=O)(=O)N3CCC(C)CC3)cc2c1=O	1	-1	0	4	i	i
COc1ccc(/C=N/N=C/c2ccc(OC)c(OC)c2)cc1OC	1	-2	3	4	i	i
COc1ccc(CN2CCC(=O)N([C@H](CO)c3ccccc3)CC2)cc1	0	/	6	0	-11*	i
COc1ccc(OCC(O)Cn2c(=N)n(Cc3ccccc3)c3ccccc32)cc1 (stereo unspecified)	0	14	3	-22	i	i
CCOC(=O)Cn1nnnc1CN(Cc1ccccc1)Cc1cc2cc(CC)ccc2[nH]c1=O	1	-3	-8	-23	i	25*
COC(=O)c1ccc(/C(O)=C(\C#N)c2nc3ccccc3s2)cc1	2	1	-4	1	i	25*
Cc1ccc(OCc2cc(C(=O)N(C)Cc3cnc4ccccn34)no2)cc1C	2	/	-9	5	i	i
Cc1ccc(C)n1Cc1ccc(C(=O)O)cc1	88*	13	10	-15	i	i
C/C(=N\NC(=O)c1ccc(O)cc1)c1ccc2c(c1)Nc1ccccc1S2	7	-2	-1	10	i	25*
COc1ccc(-n2nc(C(=O)NCc3ccco3)c3c4ccccc4n(C)c3c2=O)cc1	4	0	-5	-1	i	i
CN(CC(=O)Nc1c(Cl)cccc1Cl)C(=O)c1ccc2nc[nH]c2c1	0	/	-1	1	i	i
Oc1ccc(Cl)cc1Sc1cc(Cl)ccc1O	/	/	-5	1	-5.6*	/
O=S1(=O)N[C@@H](Cc2ccccc2)COc2cc(N3CC[C@H](O)C3)ccc21	/	/	-6	/	/	/
C=CC[C@H](CC(=O)NCCO)C(=O)N[C@H](COC(=O)[C@@H](CC=C)Cc1ccc(F)cc1)C(C)(C)C	7	/	-2	12	i	/
Cc1cccc(Nc2nc(NCc3ccco3)c3ccccc3n2)c1	8	-2	4	-4	i	25*
Oc1ccc(N=Nc2ccc3c(c2)OCO3)c2ccccc12	78*	/	/	/	/	i
Cc1c(C)c2ccc(OCC(=O)N3CC[C@@]4(O)CCCC[C@H]4C3)cc2oc1=O	0	/	1	-1	-5.6*	i
